This passage reports cytotoxicity results from PubChem BioAssay AID431 (Sanford-Burnham Center for Chemical Genomics, 2006).

Molecules are shown by their SMILES. The whole screen tested about 63,000 compounds, of which about 1,100 (1.7%) were called active. The sample as a whole holds a higher share of actives than the screen did. Potency and affinity values are given separately. A number with no mark means an inactive call.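 Rule for the calls: active = compounds whose percent cytotoxicity in the single-dose primary screen, scaled between solvent and toxic-drug controls, exceeds 50; inactive = the rest.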

This assay in a line: cytotoxicity in KRAS-transformed pancreatic duct cells, primary screen, cell-based, fluorescence, HTS (AID 431).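 Note: 0% = DMSO solvent wells and 100% = doxorubicin-treated wells.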 The settings on record: HPDE-C7K KRASV12 cells, Alamar Blue viability, 48 h; at 10 µM; stronger effect = higher value.
For `CN(Cc1ccccc1)C(=O)CCCn1c(=O)[nH]c2cc(Cl)ccc2c1=O`, the cytotoxicity was -8.5%.

In the case of `Cc1ccc2c(CC(=O)NCc3ccco3)coc2c1C`, the cytotoxicity was 73.2% (active).

For the compound `Cc1cc(NC(c2cccnc2)c2ccc3cccnc3c2O)no1` (centres undefined), the cytotoxicity was 24.3%. Regarding `O=C(Nc1ccccc1-c1nc2ccccc2o1)c1ccc2c(c1)OCCO2`, the cytotoxicity was 79% (active). The same measure for `CCc1ccccc1N(C(=O)c1cccs1)C1C=CS(=O)(=O)C1` (centres undefined): -8.1%. As to `CCOC(=O)C1CCN(Cc2nc3ccccc3c(=O)n2-c2ccc(OCC)cc2)CC1`, the cytotoxicity was 7.8%. The same measure for `COc1ccc(NC(=O)CSc2nnc(-c3ccccc3C)n2N)cc1OC`: -2.1%; for `Cn1c(SC2=CS(=O)(=O)c3ccccc32)nc2ccccc21`: 86.7% (active).

On to `O=c1[nH]c(Cc2ccccc2)nc2c1oc1ccccc12`, for which the cytotoxicity was 10.4%. With `CS(=O)(=O)N1CCc2cc(S(=O)(=O)N3CCN(Cc4ccc5c(c4)OCO5)CC3)ccc21`, the cytotoxicity was 7.7%. For the compound `CCOC(=O)CSC1=C(C#N)C(c2ccc(C)s2)CC(=O)N1` (centres undefined), the cytotoxicity is 49.2%. For `CCn1c(SCC(=O)Nc2ccccc2OC)nnc1-c1cnccn1` the value was -28%; for `COc1ccc(-c2nnc(Nc3nc4c(OC)cccc4s3)o2)cc1`, 59.3% (active). For `COc1ccc(N(Cc2cc3ccccc3[nH]c2=O)C(=O)C2CCCO2)cc1` (centres undefined) the value was 14.6%; for `COCCSc1nnc(-c2cccc(C#N)c2)n1C`, -2.9%; for `COc1ccc(S(=O)(=O)Cc2ccc(C(=O)NC3CC3)o2)cc1`, -11.3%. For the compound `CCN(CC)c1ccc(NC(=O)c2cnc3ccccn3c2=O)c(C)c1`, the cytotoxicity was 3.9%. Turning to `CCOC(=O)c1cccc(C(=O)OCC)n1`, the cytotoxicity is -5.9%. Turning to `CCn1c(C(=O)NCc2ccccn2)cc2sccc21`, the cytotoxicity is -5.6%. The same measure for `CCc1nc(N2CCN(C(=O)c3ccccc3)CC2)c(C#N)c2c1COC(C)(C)C2`: 5.9%; for `COC(=O)c1cn(NC(=O)c2cccc(N(C)C)c2)c(=O)c2ccccc12`: -1.6%; for `COc1ccc(OCCCC(=O)Nc2ccc3c(c2)OCCO3)cc1`: 12.2%. For `C=CCn1c(=N)c(C(=O)OC)cc2c(=O)n3cccc(C)c3nc21` the value was -26.9%; for `Cc1ccc(CNc2oc(-c3cccs3)nc2C#N)cc1`, 0.3%; for `CCOCC(=O)Nc1nc2ccc(OCC)cc2s1`, 4.3%.

For `Nc1c(S(=O)(=O)c2cccs2)c2nc3ccccc3nc2n1Cc1cccs1`, the cytotoxicity is -15.3%. As to `COC(=O)c1ccc(C(=O)OC)c(NC(=O)CSc2nc(-c3ccco3)cc(C(F)(F)F)n2)c1`, the cytotoxicity was -21.1%. As to `CCOC(=O)c1csc(NC(=O)c2ccc(S(=O)(=O)N(C)C)cc2)n1`, the cytotoxicity is 5.4%. The same measure for `Cc1ccc(S(=O)(=O)NC(=O)NC(C)(C)C)cc1`: 12.4%; for `CCOC(=O)c1c(NC(C)=O)no[n+]1[O-]`: -10.4%; for `CCCCCOc1ccc(NS(C)(=O)=O)cc1`: -26.8%.

Consider `CCn1c(SCC(=O)NCc2cccs2)nnc1-c1ccncc1`, for which the cytotoxicity is -3.4%. For `CCCNc1nc2c(c(=O)[nH]c(=O)n2C)n1Cc1ccc(F)cc1` the value was 8.2%; for `O=C(NCc1ccco1)c1cnc2n(c1=O)CCS2`, 8.6%. The same measure for `CCN(CC)c1ccc(NC(=O)c2cc(OC)cc(OC)c2)c(C)c1`: 59.9% (active); for `CCOC(=O)c1ccccc1NC(=O)c1cccs1`: -12.9%; for `O=C(Nc1nncs1)c1ccc(N2C(=O)C3C4C=CC(C4)C3C2=O)cc1` (centres undefined): 10.1%. As for `O=S1(=O)CC(O)C(N2CCC(c3ccccc3)CC2)C1` (centres undefined), the cytotoxicity is -1.5%. As for `COc1ccc(C(=O)c2c[nH]c3ccccc23)cc1`, the cytotoxicity is 15.5%. The same measure for `COc1ccccc1NC(=O)Nc1c(C)n(C)n(-c2ccccc2)c1=O`: -1.8%; for `Cc1nc(Nc2ccncc2)c2oc3ccccc3c2n1`: -14.9%. The same measure for `CN1CCN(c2nc(Nc3cccc(C(F)(F)F)c3)nc(N3CCOCC3)n2)CC1`: 52.3% (active); for `COc1ccc(C2=Nn3c(nnc3-c3ccccc3)SC2)cc1OC`: 0.4%.

For the compound `COC(=O)c1ccc(C2C(C#N)=C(N)Oc3cc(C)n(C)c(=O)c32)cc1` (centres undefined), the cytotoxicity is -10.1%. The same measure for `COc1ccc(C(=O)Nc2nc3ccccc3[nH]2)cc1OC`: -8%. For `CCN(CC)c1ccc2cc(-c3nnc(-c4ccncc4)o3)c(=O)oc2c1` the value was 71.1% (active); for `OC1CCCN(Cc2cccc3ccccc23)C1` (centres undefined), 9.5%; for `Cc1cccc(-n2c(C)nc3c(cnn3-c3ccc(F)cc3)c2=O)c1`, -11.2%. The same measure for `COc1cccc2sc(Nc3nnc(-c4ccccc4Cl)o3)nc12`: 31.7%. For the compound `CCSC1=C(C#N)C(c2ccccc2OC)CC(=O)N1` (centres undefined), the cytotoxicity was -0.5%. The same measure for `Cc1ccc2c(c1)c(C)c(C)n2CC(O)Cn1nc(C)cc1C` (centres undefined): -6.3%; for `Cc1ccc(CNC(=O)c2cc3c(=O)n4ccccc4nc3n(Cc3ccco3)c2=N)cc1`: 98.3% (active). The same measure for `Cc1[nH]n2c(=O)cc(C(C)C)nc2c1-c1ccccc1`: 28.7%; for `CSc1ccc(Cl)c(C(=O)OCC(=O)N2CCOCC2)c1`: -13.8%. Turning to `COc1ccc(S(=O)(=O)n2nc(OC(=O)c3ccc(C)cc3)cc2N)cc1`, the cytotoxicity is -7.7%. The same measure for `COCCN(CC(=O)NCc1ccccc1)C(=O)CCC(=O)Nc1ccccn1`: 4.7%.

Take `CCOC(=O)c1ccccc1NC(=O)Cn1c(-c2nonc2N)nc2ccccc21`: the cytotoxicity is 58.5% (active). `c1ccc(-n2c(-c3ccco3)nnc2N2CCOCC2)cc1`: the cytotoxicity was -4.7%. Turning to `COc1ccc(N(C(=O)c2ccc(S(=O)(=O)N3CCOCC3)cc2)C2C=CS(=O)(=O)C2)cc1` (centres undefined), the cytotoxicity is -10.3%. Turning to `NS(=O)(=O)c1ccc(NC(=O)CSC2CCCCC2)cc1`, the cytotoxicity was -3.7%.

Regarding `CCn1c2ccccc2c2cc(N)ccc21`, the cytotoxicity is 22.9%. The same measure for `Cc1noc(C(=O)Nc2c(C)nn(Cc3ccccc3)c2C)c1Cl`: -3.9%.

For the compound `Cc1ccc(-c2cc(-c3ccccc3)c(C#N)c(N)n2)o1`, the cytotoxicity was 10.2%. The same measure for `O=C(O)c1ccc(CSc2n[nH]c(-c3ccco3)n2)cc1`: -2.9%; for `Cc1ccccc1Cn1ccc(NC(=O)c2cc3nc(-c4ccco4)cc(C(F)(F)F)n3n2)n1`: 61.3% (active); for `CSc1nc(NCc2ccco2)c2c3c(sc2n1)CN(C)CC3`: -5.3%.

`O=C(CSC1=NCCS1)Nc1ccnc2ccccc12`: the cytotoxicity is -15.4%. For `c1ccc2c(c1)ncn2Cc1nnc2sc(-c3ccncc3)nn12`, the cytotoxicity was 0.8%. Consider `O=C(NCN1C(=O)C2C3C=CC(C3)C2C1=O)Nc1nccs1` (centres undefined), for which the cytotoxicity was -8.1%.

Take `CCCNc1nc2c(c(=O)[nH]c(=O)n2C)n1CCC(C)C`: the cytotoxicity is 9%. The same measure for `Cc1nc(Sc2nnnn2C)c2c3c(sc2n1)CCC3`: 68.5% (active); for `CCOC(=O)C1CCN(c2c(N(C)Cc3ccco3)c(=O)c2=O)CC1`: 11%; for `Cc1cc(C(=O)Nc2sc(C)c(C)c2C#N)no1`: -0.7%. The same measure for `CS(=O)(=O)N1CCCC(c2nc(-c3ccc(S(=O)(=O)NCc4ccccc4)cc3)no2)C1` (centres undefined): -5.6%.

With `Cc1cc(C)n2nc(-c3cccnc3)nc2n1`, the cytotoxicity is 2.1%.

For `CN(CCCn1c(=S)[nH]c2ncccc2c1=O)Cc1ccccc1`, the cytotoxicity was -13.7%. For `CCCCOC(=O)c1ccc(NC(=O)c2cnccn2)cc1` the value was 10.3%; for `COc1ccc(-n2c(SCC(=O)c3c(N)n(C)c(=O)n(C)c3=O)nc3ccccc32)cc1`, 7.4%; for `Cc1ccc(OCCn2c(C)c(/C=N/n3cnnc3)c3ccccc32)cc1`, 41.7%. For `CCc1cccc(Nc2cc(C)nc3ncnn23)c1` the value was -4.4%; for `CCOC(=O)N1CCC(NC(=O)CNS(=O)(=O)c2ccc(Br)s2)CC1`, 6.3%.

For `Cc1cccc2cc(C#N)c(SCC(=O)N3CC(=O)Nc4ccccc43)nc12`, the cytotoxicity was 65% (active).

Take `Cc1ccc(S(=O)(=O)c2c(C)nn(C(C)(C)C)c2OC(=O)C2CCCC2)cc1`: the cytotoxicity is -5.1%. As for `Cc1cccc(Nc2nc(N)nc(CN3CCN(c4ccccc4)CC3)n2)c1`, the cytotoxicity is -21.7%.

Regarding `COc1ccc2c(c1)sc1nc(-c3ccccc3)cn12`, the cytotoxicity is 53.3% (active). With `O=C(c1ccc(Cn2cc(Br)cn2)cc1)N1CCN(c2ccccc2)CC1`, the cytotoxicity is 54.2% (active). The same measure for `Cc1ccc(S(=O)(=O)c2c(C)nn(C(C)(C)C)c2OC(=O)c2ccco2)cc1`: 5.7%; for `Cc1noc(C)c1CSc1ncnc2ccccc12`: 18.6%; for `O=C(NCc1ccccc1Cl)C1CCN(S(=O)(=O)N2CCCCC2)CC1`: -3.6%. For `Nc1nncn1C(=O)c1cccs1`, the cytotoxicity was 9.5%. The same measure for `O=c1oc2cc(O)ccc2c2c1CCCC2`: 30.5%. For `O=C(Cn1nnc(-c2ccccc2F)n1)Nc1ccc(S(=O)(=O)NC2CCCC2)cc1` the value was -26.3%; for `CN(C)c1cccc(C(=O)Nc2cccc(F)c2)c1`, 2.1%; for `COC(=O)c1ccc(Cl)c(NS(=O)(=O)c2ccc3c(c2)OCCO3)c1`, 63.6% (active). For `COC(=O)C1=C(N)Oc2cc(C)oc(=O)c2C1c1ccncc1` (centres undefined) the value was -2.1%; for `O=C(Cn1c(=O)oc2cc(S(=O)(=O)NCc3ccccc3)ccc21)NCc1ccco1`, 2.7%. For the compound `O=C(O)C1C2C=CC3(CN(Cc4ccco4)C(=O)C13)O2` (centres undefined), the cytotoxicity was 1.9%. As to `Cc1cc(C)n(S(=O)(=O)c2cccc(Cl)c2Cl)n1`, the cytotoxicity was -9.2%. Consider `Cc1nn(-c2cccc(C(F)(F)F)c2)c(Cl)c1/C=N/n1cnnc1`, for which the cytotoxicity is 3.5%. Take `O=C(Nc1nccs1)C1CCN(S(=O)(=O)c2cccnc2)CC1`: the cytotoxicity was -8.7%. Regarding `CCN(CC)c1ccc2c(C)c(-c3ccc(N)cc3)c(=O)oc2c1`, the cytotoxicity was 82.1% (active). Take `CCOC(=O)c1[nH]c(C)c(C(=O)OCC)c1C`: the cytotoxicity is -10%. With `CC(C)NC(=O)CN1CCN(c2ncccn2)CC1`, the cytotoxicity is -7.7%. For `CC1CC(C)CN(S(=O)(=O)c2ccc(C(=O)Nc3nnc(-c4cccs4)o3)cc2)C1` (centres undefined), the cytotoxicity was 56.6% (active).
